Records with an inconclusive call do not appear. Where a call stands in place of a potency, no number is given. The source made the active and inactive calls. The call rests on the fitted dose curve; in most records, active means well fitted inhibition curve with a large enough effect; inconclusive means small, poorly fitted or top-dose-only effect; inactive means no such curve, though single readings can be large or run the other way.
Potency means the concentration at half of the fitted maximal effect.

The assay is described as follows: qHTS to identify inhibitors of the type 1 interferon - major histocompatibility complex class I in skeletal muscle: primary screen against the NCATS Mechanism Interrogation Plate v5.0 (MIPE) Libary (AID 1347411). Further: nearly all actives have a fitted effect of over 65% in size. As to conditions: iHSKM cells + IFN-b, HiBiT-tagged MHC-I luminescence, 24 h; series mostly up to 45.8 µM. The method, boiled down:
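Immortalized human myoblasts (C25cl48) with HiBit knocked into endogenous HLA-B*08:01 were stimulated with 4 ng/ml IFN-beta and given compounds in 11-point 1:3 titration from 46 uM. After 24 h at 37 C, lytic HiBiT luminescence was read.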
In general terms: Quantitative high-throughput screening tests each substance at several concentrations.
As for `Cn1cc(-c2ccc(F)c(C(F)(F)F)c2)nc1C1CCN(c2ncnc3[nH]ncc23)CC1`, the Potency entry was “inactive”. In the case of `CN1CCN(C2CCN(C(=O)Nc3cc(Oc4ccc(NC(=O)C5(C(=O)Nc6ccc(F)cc6)CC5)c(F)c4)ccn3)CC2)CC1` it was 20.8 µM (active); in that of `O=C(Cc1cccc(OC(F)(F)F)c1)Nc1ccc(CCCCc2nnc(NC(=O)Cc3ccccn3)s2)nn1`, “inactive”.

For `O=C([C@@H](Cc1cccc(C(F)(F)F)c1)NS(=O)(=O)c1cc(F)c2c(c1)CCNC2)N1CCCC1`, the Potency entry is “inactive”. In the case of `Cc1c(F)ccc(C(=O)Nc2cc([N+](=O)[O-])ccc2N2CCN(C)CC2)c1Cl` it was “inactive”. With `O=C(NCC(=O)N1CCCC1)Nc1ccc2cnccc2c1`, the Potency result was “inactive”. On to `O=c1[nH]c([C@@H]2CCCN2)nc2c1oc1ccc(Cl)cc12`, for which the Potency result was “inactive”. Regarding `O=C(O)C1=CO[C@@H](O[C@@H]2O[C@H](CO)[C@@H](O)[C@H](O)[C@H]2O)[C@@H]2C(CO)=CC[C@H]12`, the Potency result is “inactive”.

On to `Fc1ccc(-c2nc(-c3ccccc3F)[nH]c2-c2ccncc2)cc1`, for which the Potency result is “inactive”. As for `Fc1ccc2[nH]ccc2c1-c1nc(N2CCOCC2)c2sc(CN3CCN(CC4CC4)CC3)cc2n1`, the Potency is 33 µM (active). For the compound `FC(F)(F)c1ccc(CNc2ccc(Cc3c[nH]c4ncc(Cl)cc34)cn2)cn1`, the Potency entry was “inactive”. Turning to `Cc1[nH]c(/C=C2\C(=O)Nc3ccc(S(=O)(=O)N(C)c4cccc(Cl)c4)cc32)c(C)c1C(=O)N1CCN(C)CC1`, the Potency is 16.5 µM (active). For the compound `NC(=O)c1ccccc1Nc1ccnc(Nc2cccc(O)c2)n1`, the Potency was 4.66 µM (active). `Cc1cc(-c2cc(OC(=O)c3ccccc3)ccc2Cl)cc2nnc(Nc3ccc(OCCN4CCCC4)cc3)nc12`: the Potency result was “inactive”. As to `O=C(Nc1cccnc1)c1cc(-c2ccnc(F)c2)ccc1OCc1ccccc1`, the Potency result is “inactive”. The value for `NC(=O)c1cnc(N[C@@H]2CCCC[C@@H]2N)nc1Nc1cccc(-n2nccn2)c1` was 13.1 µM (active). On to `COc1ccc(-c2cnc3c(-c4cccc5ncccc45)cnn3c2)cc1`, for which the Potency entry was “inactive”. In the case of `CCCC(CCC)C(=O)Nc1ccn([C@@H]2O[C@H](CO)[C@@H](O)C2(F)F)c(=O)n1` it was “inactive”; in that of `COC(C)(C)CCn1nc(Nc2c(C)cccc2C)c2cnc(Nc3ccc(OCCN4CCCC4)c(F)c3)nc21`, 11.7 µM (active); in that of `CCC[C@H](N[C@H]1CCc2cc(F)cc(F)c2C1)C(=O)Nc1cn(C(C)(C)CNCC(C)(C)C)cn1`, “inactive”. The value for `C[C@@H](c1ccc2nccn2c1)n1nnc2ncc(-c3cnn(C)c3)nc21` was “inactive”; that for `O=C(Nc1ccnc(NC(=O)C2CC2)c1)c1c(Cl)cccc1Cl` was “inactive”; that for `O=C(c1c(F)ccc(NS(=O)(=O)N2CC[C@@H](F)C2)c1F)c1c[nH]c2ncc(-c3cnc(C4CC4)nc3)cc12` was “inactive”.

On to `O=C1Nc2nc(-c3c(O)cccc3OCC3CC3)cc([C@@H]3CCCNC3)c2CO1`, for which the Potency is 3.7 µM (active). The value for `CN1C(=O)c2sccc2N(C)c2nc(Nc3ccc(S(N)(=O)=O)cc3)ncc21` was 26.2 µM (active); that for `COc1cc2c(cc1OCCCN1CCCC1)N=C(N)C21CCC1` was “inactive”.

For the compound `C=CC(=O)Nc1cccc(Nc2nc(Nc3ccc(NC4CN(CCF)C4)cc3OC)ncc2C(F)(F)F)c1`, the Potency is 16.5 µM (active). For the compound `O=C(N[C@H]1CCC[C@H](CO)C1)C1CCN(c2nc3cc(Cl)c(-c4ccc(Cl)cc4)cc3o2)CC1`, the Potency entry is “inactive”.

In the case of `CCCCNc1ncc(-c2ccc(CN3CCOCC3)cn2)c(NC2CCC(O)CC2)n1` (centres undefined), the Potency entry is “inactive”.

Values taken from PubChem BioAssay (NCATS).
